In one assay the test system is Klebsiella pneumoniae. As to conditions: Concentration 32 ug.mL-1;; ASSAY_TEST Inhibition of Bacterial Growth; detection method Absorption (OD600); MEDIA CAMHB; plate type 384well; NBS; CORNING #3640; time 18 hr.
A further assay deals with Candida albicans. As to conditions: Concentration 32 ug.mL-1; ASSAY_TEST Inhibition of Fungal Growth; detection method Absorption (OD530).
A further assay relates to Cryptococcus neoformans. As to conditions: Concentration 32 ug.mL-1; ASSAY_TEST Inhibition of Fungal Growth; detection method Resazurin; Absorption (OD600-OD570); plate type 384well; NBS; CORNING #3640. On the technique in general: Alamar Blue is a resazurin reagent that responds to reducing activity.

Results with a measured potency or affinity are listed apart.

In general, Inhibition refers to the drop in the measured response relative to a control, in per cent. Take `COc1ccc(-c2noc(Cn3nc4ccc(-c5ccccc5)nn4c3=O)n2)cc1OC`: the Inhibition is 11.35% with Klebsiella pneumoniae, 4.81% in the assay on Candida albicans and -11.77% in the assay with Cryptococcus neoformans.
For `CCc1ccc(NC(=O)CSc2nnc3c(=O)n(-c4ccccc4)ccn23)cc1`, in that order: 10.7%, 2.07% and -14.31%.
Taken in the same sequence, the figures for `Cc1ccc(Oc2nccn3c(=O)n(CC(=O)Nc4cccc(Cl)c4)nc23)cc1` were 2.02%, 5.47% and -14.56%.
On to `CC(C)c1nnc2c(=O)n(CC(=O)Nc3cccc(Br)c3)c3ccccc3n12`, for which the values for the Inhibition with Klebsiella pneumoniae, in the assay on Candida albicans and in the assay on Cryptococcus neoformans were 13.24%, 6.25% and -13.28%, respectively.
Taken in the same sequence, the figures for `O=c1n(Cc2nc(-c3ccc(Br)cc3)no2)nc2ccc(-c3ccccc3)nn12` were 7.97%, 1.04% and -15.1%.
In the case of `COc1cc(NC(=O)Cn2nc3ccc(-c4ccc(C)c(C)c4)nn3c2=O)cc(OC)c1`, the Inhibition in the assay on Klebsiella pneumoniae is reported as 2.14%; in the assay on Candida albicans it was 14.91%; with Cryptococcus neoformans it was -15.3%.
For `O=C(Cn1nc2nc(Nc3ccc(F)cc3)ccn2c1=O)NCc1ccc(F)cc1Cl`, in that order: 11.65%, 1.62% and -8.71%.
Taken in the same sequence, the figures for `COc1ccc(OC)c(NC(=O)Cn2nc3ccc(SCc4ccc(Cl)cc4)nn3c2=O)c1` were 2.51%, 9.63% and -22.41%.
In the case of `CCc1nnc2c(SCC(=O)Nc3cc(Cl)ccc3C)nc3ccccc3n12`, the Inhibition is given as 15.39% in the assay on Klebsiella pneumoniae, 3.09% in the assay with Candida albicans and -9.04% with Cryptococcus neoformans.
Regarding `O=C(CSc1nnc2c(=O)n(-c3ccc(Br)cc3)ccn12)Nc1cccc(Cl)c1`, the values for the Inhibition with Klebsiella pneumoniae, in the assay on Candida albicans and in the assay on Cryptococcus neoformans were 6.37%, 6.02% and -15.78%, respectively.

(Values after ChEMBL document CHEMBL4513146, “CO-ADD screening of Karazin Kharkiv National University (Ukraine) compounds”.)
